In all, about 16,000 compounds went through this assay and about 5,700 (36%) were called active. About 24% were inconclusive and are not listed. The list shows a part of the results. A number with no mark means an inactive call. Calls follow the shape of the dose curve; as a rule, active = well fitted curve in the direction sought with a large enough effect; inconclusive = small, poorly fitted or top-dose-only effect, or effect the other way; inactive = no such curve, though single readings can be large or run the other way.
These compounds were tested against Cytochrome P450 1A2 (Homo sapiens) (UniProt P05177) (assay: Cytochrome panel assay with activity outcomes). Details: recombinant CYP, pro-luciferin dealkylation, luminescence, p450-cyp1a2; series mostly up to 57.1 µM; activity, negative = inhibition: at the top concentration.
Sequence of Cytochrome P450 1A2 (Homo sapiens) (P05177 whole entry, looked up): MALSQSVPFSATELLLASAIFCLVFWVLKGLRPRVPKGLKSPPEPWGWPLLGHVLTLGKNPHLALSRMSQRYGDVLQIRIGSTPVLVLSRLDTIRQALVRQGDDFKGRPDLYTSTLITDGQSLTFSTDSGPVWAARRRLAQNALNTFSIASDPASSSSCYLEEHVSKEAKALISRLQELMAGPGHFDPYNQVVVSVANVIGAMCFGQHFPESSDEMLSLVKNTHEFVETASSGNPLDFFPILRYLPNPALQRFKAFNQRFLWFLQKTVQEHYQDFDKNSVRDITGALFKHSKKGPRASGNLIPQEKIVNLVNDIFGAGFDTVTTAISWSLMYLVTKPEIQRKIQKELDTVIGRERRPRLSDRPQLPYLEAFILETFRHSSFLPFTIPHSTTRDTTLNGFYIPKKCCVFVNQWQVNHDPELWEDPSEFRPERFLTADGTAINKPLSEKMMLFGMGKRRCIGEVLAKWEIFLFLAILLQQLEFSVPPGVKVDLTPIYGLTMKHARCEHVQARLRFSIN
% is scaled to controls: 0 for no effect and ±100 for the full control effect.

Row | SMILES | AC50 | activity, negative = inhibition
1 | COc1cccc(-c2[nH]nc3c2C(c2ccsc2)C(C#N)=C(N)O3)c1 (stereo not drawn) | 1.12 µM (active) | 
2 | CSc1nnc(-c2cc3c(-c4ccccc4)nn(C)c3s2)n1C | 0.501 µM (active) | 
3 | CN=C(NC#N)NCCSC[C@H]1N=CN=C1C |  | -10.2% [at 25.6 µM]
4 | COc1cccc(-c2nccc(-n3ccnc3)n2)c1 | 0.0316 µM (active) | 
5 | CC(C)=CCC/C(C)=C/CO/N=C1/C[C@@H](O)[C@@H](O)[C@@H]2[C@@H]3C(=O)N(C(C)(C)C)C(=O)[C@H]3CC[C@H]12 |  | -9.03% [at 11.4 µM]
6 | CN(C)C(=C(C#N)C#N)N1CCN(c2ccc(Cl)c(Cl)c2)CC1 | 25.1 µM (active) | 
7 | CN(C)C(=O)c1ccc(-c2ccc3ncnc(Nc4ccccc4)c3c2)cc1 | 15.8 µM (active) | 
8 | Fc1ccc(C2CC(c3ccco3)=NN2c2ccccc2)cc1 (stereo not drawn) | 1.12 µM (active) | 
9 | COc1ccc(NC(=O)N2CCC3(CC2)CCN(S(C)(=O)=O)CC3)cc1 |  | 3.99%
10 | CCC(C)NC(=O)C1CCN(C(=O)c2ccccc2)CC1 (stereo not drawn) |  | -0.858%
11 | Cc1nc2cncnc2n(Cc2ccccc2)c1=O | 12.6 µM (active) | 
12 | COc1ccc(-n2ncc3c(NCC4CCCO4)ncnc32)cc1 (stereo not drawn) | 14.1 µM (active) | 
13 | CCOC(=O)Cc1csc(NC(=O)c2sc3nc4ccc(CC)cc4cc3c2N)n1 |  | -23.8%
14 | C[C@H](N)CCCC(C)(C)O |  | -3.97% [at 25.6 µM]
15 | COc1cccc(-c2cncnc2NCCc2c[nH]c3ccc(OC)cc23)c1 | 2 µM (active) | 
16 | CC(N)=O |  | -4.84%
17 | Cc1ccc(/C=N\NC(=O)c2cc(OCC(F)(F)F)ccc2OCC(F)(F)F)cc1 |  | -18.2%
18 | O=C(NCC1CCCO1)c1ccc2c(=O)n(Cc3ccco3)c(SCC(=O)N3CCCC3)nc2c1 (stereo not drawn) |  | -4.77%
19 | O=S(=O)(c1ccccc1)N1CCC2(CC1)CN(Cc1ccccc1)C2 |  | -8.56%
20 | CN(CC(=O)Nc1ccc(F)c(F)c1)S(=O)(=O)c1cccc2nsnc12 | 15.8 µM (active) | 
21 | O=C(CC1C(=O)N(c2ccc(Cl)cc2)C(=S)N1CCc1ccncc1)Nc1ccc(F)cc1 (stereo not drawn) | 5.01 µM (active) | 
22 | COc1ccc(/C=C2\OC(=O)c3c(OC)cccc32)cc1OC | 3.16 µM (active) | 
23 | COCCNC(=O)CSc1nc2cc(OC)c(OC)cc2c(=O)n1Cc1ccco1 |  | -14.6%

Row | SMILES | AC50 | activity, negative = inhibition
24 | O=C(NC(=S)N(CCCCO)C1CCCCC1)c1sc2ccccc2c1Cl | 1.26 µM (active) | 
25 | COC(=O)[C@@]1(Cc2ccc(F)cc2)[C@H]2c3cc(C(=O)N4CCCC4)n(Cc4ccc(C)c(F)c4F)c3C[C@H]2CN1C(=O)c1ccccc1 |  | -20.7%
26 | COc1ccc(CCn2c3c(c(=O)[nH]c2=O)C(NC(=O)c2cccs2)(C(F)(F)F)C(=O)N3)cc1OC (stereo not drawn) |  | -9.34%
27 | O=c1c(Cc2ccccc2)c(O)nc2n1CCS2 |  | -10.2%
28 | CCCC[C@H]1C[C@@H]1[C@@H]1N(P(=O)(c2ccccc2)c2ccccc2)[C@](CO)(c2ccccc2)CC12CC2 |  | -20.5%
29 | c1cncc(CNc2ncnc3ccc(-c4ccoc4)cc23)c1 | 0.316 µM (active) | 
30 | Clc1ccc(-c2nnc(CCc3ccccc3)o2)c(Cl)c1 | 0.708 µM (active) | 
31 | Clc1ccc(-c2nnc(-c3ccc(Br)cc3)c(N3CCSCC3)n2)cc1 | 1.12 µM (active) | 
32 | Cc1ccccc1NS(=O)(=O)c1ccc2[nH]cc(C(=O)N(C)Cc3ccco3)c(=O)c2c1 | 15.8 µM (active) | 
33 | Cc1nc(Sc2ccccc2)c(C#N)cc1-c1ccccc1 | 1.26 µM (active) | 
34 | C/C(Cl)=C\Cn1c(N2CCCC2)nc2c1c(=O)[nH]c(=O)n2C | 14.1 µM (active) | 
35 | COc1ccc(CC(NC(C)=O)C(=O)NC2CCN(C(=O)Nc3ccc(Cl)cc3)CC2)cc1OC (stereo not drawn) |  | -18.2%
36 | O=C(/C=C/c1ccc2ccccc2c1)c1ccoc1 | 2.24 µM (active) | 
37 | COc1ccc(C(=O)N2CCC3(CC2)CCN(c2ncccn2)CC3)cc1 |  | -11.8%
38 | CCOC(=O)CSc1n[nH]c(NC(=O)c2ccccc2)n1 | 10 µM (active) | 
39 | CCOC(=O)C(C)CC(C)C(=O)N1CCOCCN(C(=O)C(C)CC(C)C(=O)OCC)CCOCC1 (stereo not drawn) | inactive | 
40 | Cc1ccc(SCc2ccc(C(=O)Nc3cc([N+](=O)[O-])ccc3C)cc2)cc1 |  | -14.8%
41 | Cc1ccc(C(=O)N/N=C\c2ccc[nH]2)cc1[N+](=O)[O-] | 1.78 µM (active) | 
42 | CCn1ccc(C(=O)NC2=C(C#N)CCC2)n1 | 6.31 µM (active) | 
43 | CCSc1nc2c(c(=O)[nH]1)C(c1ccccn1)C1=C(CC(C)(C)CC1=O)N2 (stereo not drawn) | inactive | 
44 | N#C/C(=C\c1cc([N+](=O)[O-])c(N2CCCCC2)cc1N1CCCCC1)c1nn(-c2ccccc2)c(N)c1C#N |  | -19.8%
45 | c1ccc(-c2c3ccccc3nc3[nH]c4ccccc4c23)cc1 | 0.501 µM (active) | 
46 | Cc1ccc(/C=N/n2c(-c3cccs3)n[nH]c2=S)cc1 | 0.282 µM (active) | 

Row | SMILES | AC50 | activity, negative = inhibition
47 | C[C@H](CO)NC(=O)[C@H]1C[C@@H]1[C@H](NP(=O)(c1ccccc1)c1ccccc1)c1ccccc1 |  | -7.78%
48 | Cn1c(=O)c2c(nc(N3CCN(c4ccccn4)CC3)n2Cc2ccc(Cl)cc2Cl)n(C)c1=O |  | -9.51%
49 | Cc1ccc(S(=O)(=O)N[C@H]2COC(=O)C/C=C\[C@@H](C)[C@H](NS(=O)(=O)c3ccc(C)cc3)COC(=O)[C@H](C)NC(=O)C/C=C\[C@H]2C)cc1 |  | -1.96% [at 11.4 µM]
50 | COCCNc1ncnc2ccc(-c3ccoc3)cc12 | 15.8 µM (active) | 
51 | Clc1ccc(CSCCc2ccncc2)cc1Cl | 0.316 µM (active) | 
52 | COc1cc2nc(N3CCN(C(=O)[C@@H]4CCCO4)CC3)nc(N)c2cc1OC |  | -9.14% [at 25.6 µM]
53 | Cc1cc(C)c2nc(-c3ccccn3)cc(C(=O)Nc3ccc(S(=O)(=O)Nc4cc(C)on4)cc3)c2c1 |  | -24.1%
54 | CC1(C)CC(=O)c2cn3ncnc3nc2C1 |  | -18.9%
55 | O=C(COC(=O)c1cccnc1Nc1cccc(C(F)(F)F)c1)NCc1ccc2c(c1)OCO2 | 3.55 µM (active) | 
56 | Clc1ccccc1NN(Cc1ccccn1)c1ccccc1Cl |  | -22.4% [at 2.29 µM]
57 | Nc1ccccc1S[C@@H](C[N+](=O)[O-])c1ccc2c(c1)OCO2 | 0.631 µM (active) | 
58 | Cc1ccc(NC(=O)c2sccc2SCc2cccc(C(F)(F)F)c2)cc1 | 2.82 µM (active) | 
59 | O=S(=O)(c1cccc(-c2nnc(-c3ccc(Br)cc3)o2)c1)N1CCCCCC1 | 14.1 µM (active) | 
60 | Cc1ccc(O)c(C(=O)c2cc(C#N)c(=O)n(-c3c(C)n(C)n(-c4ccccc4)c3=O)c2)c1 |  | -22%
61 | Cc1ccc(C)c2sc(NC(=O)c3ccc(N4CCCCC4)c([N+](=O)[O-])c3)nc12 |  | 0.997%
62 | CC(C)=CCC/C(C)=C/CC/C(C)=C/CSc1ccccc1C(=O)O | 12.6 µM (active) | 
63 | O=C(Nc1ccc(OC(F)(F)F)cc1)c1n[nH]c(Cn2cncn2)n1 | 0.158 µM (active) | 
64 | CC(C)NC(=O)N1CC[C@@]2(CCCN(C(=O)c3cccn3C)C2)C1 |  | 1.6%
65 | CCCC/C=C/C(NC(=O)Oc1cccc(C(F)(F)F)c1)c1ccccc1 (stereo not drawn) | 2.51 µM (active) | 
66 | O=C(c1cnccn1)N1CCC2(CCCN(c3ccccc3)C2)CC1 | inactive | 
67 | CN(CC[C@@H](Oc1ccc(-c2ccccc2)cc1)c1ccc(F)cc1)CC(=O)O |  | -21%
68 | OCCCNCc1ccccn1 |  | -20% [at 2.29 µM]
